CHO-K1 Ca PAM – nonselective activator or artifact in parental CHO-K1 calcium assay. ATP EC20, Fluo-8 calcium fluorescence; 0% at ATP EC20, 100% at ATP max. activation, % at 3 µM. 0.02% of 360,000 active;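 active = activation above the run cutoff, the mean activation of all test compounds plus 3 SD, cut at about 40% in these data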;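 note: peak over basal fluorescence ratio in a 140 s read after ATP addition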
CHO-K1 Ca antag – M1 antagonist counterscreen hit in parental CHO-K1 cells | inhibition, % at 3 µM | 0.6% of 360,000 active | ATP-induced calcium, Fluo-8 fluorescence;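 active = inhibition above a per-plate cutoff, the plate's mean sample inhibition plus 3 SD, cut at about 24% in these data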;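 note: 0% = DMSO plus EC80 ATP and 100% = DMSO alone without ATP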
CHRM1 agonist – human M1 muscarinic receptor agonism; activation, % at 3 µM; CHO-K1 hM1, Fluo-8 calcium fluorescence, agonist mode; 0% DMSO, 100% acetylcholine EC100; P11229; 0.33% of 360,000 active;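 active = activation above the run's mean compound activation plus 3 SD, cut at about 16% in these data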;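 note: peak over basal fluorescence ratio within a 140 s kinetic read after compound addition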
Target sequence (P11229 whole entry, looked up): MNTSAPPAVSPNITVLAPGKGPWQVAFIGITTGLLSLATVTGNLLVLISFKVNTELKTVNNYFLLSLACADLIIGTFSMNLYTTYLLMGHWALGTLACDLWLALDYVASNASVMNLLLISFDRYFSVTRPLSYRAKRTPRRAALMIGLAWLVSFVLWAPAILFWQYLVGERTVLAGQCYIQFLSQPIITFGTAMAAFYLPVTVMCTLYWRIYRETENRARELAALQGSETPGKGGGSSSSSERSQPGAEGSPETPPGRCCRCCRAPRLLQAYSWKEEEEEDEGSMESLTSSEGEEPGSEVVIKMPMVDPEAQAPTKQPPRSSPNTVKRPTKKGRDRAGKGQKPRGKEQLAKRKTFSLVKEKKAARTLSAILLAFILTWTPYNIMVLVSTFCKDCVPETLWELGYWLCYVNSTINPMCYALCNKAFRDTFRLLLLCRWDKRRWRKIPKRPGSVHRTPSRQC
M1 PAM – human CHRM1 positive allosteric modulation | P11229 | CHO-K1 hM1, Fluo-8 calcium fluorescence, ACh EC20; 0% = ACh EC20, 100% = maximal ACh | activation, % at 3 µM | 0.088% of 360,000 active | AID 588819; in the data active = activation above about 19%, passing the limit was not always enough
CHRM1 antagonist – human CHRM1 antagonism | P11229 | CHO-K1 hM1, Fluo-8 calcium fluorescence, ACh EC80 antagonist | inhibition, % at 3 µM | 1.3% of 360,000 active | AID 588852;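 active = percent inhibition above its own plate's cutoff, namely the mean of that plate's compound wells plus 3 SD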;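 note: peak over basal fluorescence ratio during 140 s after agonist addition; 0% = ACh EC80 plus DMSO and 100% = DMSO alone without agonist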
CHO-K1 Ca ag – M1 agonist counterscreen hit in parental CHO-K1 cells; activation, % at 3 µM; Fluo-8 calcium fluorescence; scaled to maximal ATP response, vehicle zero; 0.48% of 360,000 active; in the data active = activation above about 15%;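 note: untransfected CHO-K1 host cells lacking M1 receptor as counterscreen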
The depositor's hits bear a star; . = not tested or not shown. A selection: hits, their analogues and other compounds. The true share with any hit is near 2.3%.

SMILES	CHO-K1 Ca PAM	CHO-K1 Ca antag	CHRM1 agonist	M1 PAM	CHRM1 antagonist	CHO-K1 Ca ag
FC(F)(F)c1cccc(NC(=S)N2CCN(c3cccc(C(F)(F)F)c3)CC2)c1	-3.1	12.4	-3.6	-15.0	37.7*	0.3
NC(=O)c1ccsc1NC(=O)COC(=O)COc1ccccc1[N+](=O)[O-]	5.5	-1.8	3.8	-5.8	6.9	14.8
COc1ccc(C(=O)NC(C)CCc2ccccc2)cc1[N+](=O)[O-] (stereo unspecified)	3.4	-3.0	-5.6	-1.6	3.1	2.3
Fc1ccc(C2N(c3ccccc3)C(=S)N3CCCN23)cc1 (stereo unspecified)	-19.5	10.2	-7.5	-19.9	24.9	0.0
CCCN(C(=O)COC(=O)CNC(=O)c1ccc2ccccc2c1)c1c(N)n(Cc2ccccc2)c(=O)[nH]c1=O	16.5	-0.8	-5.5	5.4	-4.3	0.9
COc1ccccc1N(C)S(=O)(=O)c1ccc(C(=O)N2CCCc3ccccc32)cc1	4.6	3.9	-2.9	-11.8	14.5	16.1*
CCN(CC)S(=O)(=O)c1ccc(N2Cc3ccccc3C2=N)cc1	8.2	-1.7	-3.4	-9.3	29.9*	4.9
CCN1/C(=C\C=C(C(C)=O)C(C)=O)Sc2ccccc21	5.3	2.6	6.5	6.1	-11.0	16.7*
CCCCN1C(=O)C(CC(=O)NC2CCCCC2)CC(C(=O)N(CC)CC)=C1C (stereo unspecified)	8.1	0.4	-3.1	-0.6	3.6	-0.1
COc1ccc(N(C)S(=O)(=O)c2cccc(C(=O)OCC(=O)Nc3cc(C)ccc3OC)c2)cc1	7.1	6.0	0.7	-20.0	36.2*	8.4
C#Cc1ccc([C@H]2C=C(C(=O)NCc3ccccc3)O[C@@H](OCC)[C@@H]2CCCO)cc1	15.7	-17.8	-13.7	-40.3	63.2*	-0.3
COc1cccc(NS(=O)(=O)c2ccc3c(c2)CCN3C(C)=O)c1	-18.3	8.1	-6.0	-13.9	20.0	13.9
O=c1oc2ccccc2c(Nc2ccc(Cl)cc2)c1[N+](=O)[O-]	4.4	-4.2	1.4	-5.0	-0.8	12.5
O=C(c1cc(Br)c(Br)s1)N1CCN(c2ccccn2)CC1	-8.0	5.6	-5.2	-15.0	38.8*	3.5
N#Cc1ccc(CN(Nc2ccccc2)c2ccccc2)cc1	-12.1	29.2*	-5.5	-9.0	2.9	-0.6
Fc1ccc(C(CCCn2nnc(-c3cccnc3)n2)c2ccc(F)cc2)cc1	15.3	2.5	-1.5	-8.3	27.3*	3.1
CCC1=Nc2cc(C(=O)O)ccc2Sc2ccc(Cl)cc21	8.6	4.9	-3.5	1.0	12.1	-0.1
CCC1(c2ccc(F)cc2)NC(=O)N(CC(=O)N2c3ccccc3NC(=O)CC2C)C1=O (stereo unspecified)	-13.4	9.5	-1.1	9.9	-6.2	-0.5
O=C(c1ccc(Br)o1)N1CCN(C23CC4CC(CC(C4)C2)C3)CC1	-11.7	12.5	-6.3	-22.0	67.1*	0.3
Clc1ccccc1-c1ccc2nccn2c1	18.3	-12.1	-8.2	-9.8	-8.1	0.8
C=CCn1c(SCC#N)nc2sc(CC)cc2c1=O	-7.0	-19.3	-6.2	-20.4	34.2*	1.3
CN(C)CCCN(C(=O)c1ccco1)c1nc2c(F)cccc2s1	-2.5	-7.9	6.5	-14.7	47.2*	0.5
CN1C(=O)c2cccc3c(Br)ccc(c23)C1=O	15.8	-12.0	-4.2	6.0	-17.4	1.4
Fc1ccc(-[n+]2nc(Nc3ccccc3)sc2-c2c3ccccc3cc3ccccc23)cc1	15.1	-6.6	19.3*	-8.1	25.7	2.6
CCCN(CCC)CCOc1cc(C)ccc1C(C)C	19.0	-5.5	-14.2	-27.4	33.8	1.2
SMILES	CHO-K1 Ca PAM	CHO-K1 Ca antag	CHRM1 agonist	M1 PAM	CHRM1 antagonist	CHO-K1 Ca ag
C[C@H](CO)N1C[C@H](C)[C@H](CN(C)Cc2cncnc2)Oc2cc(Br)ccc2S1(=O)=O	-4.1	1.3	-3.0	-1.1	-17.6	0.2
Cc1cc(OCC(=O)Nc2ccc(CN3CCCCC3)cc2)ccc1Cl	11.2	0.5	-3.8	-30.6	50.5*	13.4
COc1cc(OC)cc(C2=Cc3ccc(OC)cc3C(CC(C)=O)N2c2ccc(C#CC3(O)CCCCC3)cc2)c1 (stereo unspecified)	27.9	-13.2	.	.	.	1.3
c1ccc(CNc2nc(NCCOc3ccccc3)c3sccc3n2)cc1	-9.2	27.7*	18.7*	-27.5	43.1*	35.3*
CCOc1ccc(S(=O)(=O)Nc2nc3ccc(OC)cc3s2)cc1	9.2	0.1	-2.2	0.6	5.1	-0.4
COC(=O)C[C@@H]1C[C@@H]2c3cc(NS(=O)(=O)c4ccc(F)cc4)ccc3O[C@@H]2[C@H](CO)O1	1.9	9.5	-1.9	2.5	-9.1	0.4
CN1CCCN(C(=O)CC(c2ccccc2)c2ccccc2)CC1	0.1	1.9	-12.2	-31.2	99.4*	0.4
Cc1ccccc1NC1=NCC(c2ccc([N+](=O)[O-])cc2)S1 (stereo unspecified)	24.8	-16.3	-0.9	-0.5	1.1	19.2*
CCCC(=O)N(Cc1cc(=O)[nH]c2ccccc12)c1ccc(C)cc1C	-11.5	-6.2	3.2	-3.7	8.2	1.3
CCCn1cnnc1CNC(=O)C1CCC(=O)N(CCc2ccc(OC)cc2)C1 (stereo unspecified)	16.0	-6.8	-1.1	2.9	5.3	0.4
O=C(NCc1ccc(F)cc1)Nc1ccc(Cl)cc1	-4.7	-0.8	-0.2	4.3	1.9	12.0
CN1CCN(/N=C/c2ccc(OCc3ccccc3)cc2)CC1	0.2	-5.4	-5.0	-25.4	57.5*	4.8
CC(=O)Nc1ccc(C(=O)OCC(=O)N(c2ccccc2)C2CCS(=O)(=O)C2)cc1 (stereo unspecified)	6.1	2.0	0.4	-8.3	26.3	0.4
O=c1c2cc(NC(=S)NCCCN3CCC(Cc4ccccc4)CC3)ccc2nc2n1CCCCC2	10.8	-6.0	-1.8	-25.9	67.2*	10.1
Cc1cc(C)c(S(=O)(=O)NC(CC(=O)O)c2cccc([N+](=O)[O-])c2)c(C)c1 (stereo unspecified)	-13.6	25.0*	-4.6	-8.5	5.6	-0.2
CC(=O)OCCCCCCCCCCC[N+]1(C)CCCCC1	5.5	-5.8	-5.9	-22.8	64.7*	0.0
COc1ccc(O)c(/C=N/n2c(-c3ccco3)csc2=Nc2cccnc2)c1	-15.0	28.3*	-3.9	-12.6	14.3	0.3
CC1CCN(S(=O)(=O)c2ccc(Oc3ccc([N+](=O)[O-])cc3)cc2)CC1	-1.9	-0.1	-6.2	-18.1	29.8*	5.0
CC(C)(C)Nc1nc2nonc2nc1NC(C)(C)C	12.2	-0.6	2.5	-9.1	9.2	15.7*
CCN1CCN(C(=O)CCCn2c(C)c3cnn(-c4ccccc4)c(=O)c3c2C)CC1	9.6	6.3	-5.8	24.7*	-20.0	0.2
CC1=CC(=O)C(C(C)C)=C/C1=N/OS(=O)(=O)c1ccccc1	-19.6	50.2*	4.8	-16.7	61.3*	20.2*
